SMILES strings stand for the structures. Activity calls are given as the source filed them. Calls follow the shape of the full dose curve.

This experiment in a line: Cell Proliferation Assay Versus the ED40515 IL2 Dependent ATL cell lines (AID 1053195). To be noted: ED40515 IL2-dependent ATL cells. The source says:
Adult T-cell leukemia (ATL) develops in individuals infected with human T-cell lymphotropic virus-1 (HTLV-1). Clinically, ATL is subclassified into four subtypes: smoldering, chronic, lymphomatous, and acute. Two autocrine loops (IL-2/IL-2Ralpha and IL-15/IL-15Ralpha) and one paracrine stimulation loop that involves IL-9 expression by ATL cells and IL-9Ralpha expression on monocytes are required to maintain viability and proliferation in the smoldering and chronic forms of the disease. These assays examined the differential response profiles for the MIPE library of approved and investigational drugs versus an IL2 dependent and independent matched ATL cell line, with the current submission examining the differential response profiles for drugs on an IL2 dependent matched ATL cell line.
Plate log growing ED40515 +IL2 cells: 1000cells/ well in 5uL phenol red free RPMI +5% FBS +1x p/s, Glutamine using 1536 well white griener tissue culture plates and multidrop cassette acoustic dispensing Columns 1 and 3 DMSO Columns 2 and 4, 9.2 uM Bortezomib Incubate 48 hours for celltiter glo 37C with 5%CO2 and 95% humidity with low evaporation lids Dispense 3 uL per well of cell titer glo with multidrop Incubate for 15 minutes at RT Read on VL/2 using Luminesence Wheel (Filter A)
With `C[C@@H]1[C@@H](CC(C[C@H]2O[C@@H]3O[C@]4(C)CC[C@@H]5[C@H](C)CC[C@@H]([C@H]2C)[C@@]35OO4)C[S+](=O)([O-])c2ccc(COC(=O)N(C)C)cc2)O[C@@H]2O[C@]3(C)CC[C@H]4[C@H](C)CC[C@@H]1[C@@]24OO3` (stereo not given in full), the Potency is 0.0166 µM (active).

As to `C[C@]12CCC(=O)C(O)=C1CC[C@@H]1[C@@H]2CC[C@]2(C)C(=O)CC[C@@H]12`, the Potency was 0.059 µM (active).

In the case of `CN(C)CCN(C)CCc1ccc(Cl)c(Cl)c1`, the Potency was 16.6 µM (active).

`COC1(CS(=O)c2ccccc2)CCN(CCc2c[nH]c3ccc(F)cc23)CC1` (stereo not given): the Potency was 23.5 µM (active).

With `Cc1cc(SCc2sc(-c3ccc(C(F)(F)F)c(F)c3)nc2C)ccc1OCC(=O)O`, the Potency was 18.7 µM (active).

With `CNC(=O)N1N=C(c2ccc(N)cc2)c2cc3c(cc2CC1C)OCO3` (stereo not given), the Potency is 14.8 µM (active).

Turning to `Cn1cc(C2=C(c3cn(C4CCN(Cc5ccccn5)CC4)c4ccccc34)C(=O)NC2=O)c2ccccc21`, the Potency was 14.8 µM (active).

`CNC(=O)c1ccc(N2C(=S)N(c3ccc(C#N)c(C(F)(F)F)c3)C(=O)C23CCC3)cc1F`: the Potency is 20.9 µM (active).

With `CC1=C2C[C@@H]3[C@@H](CC=C4C[C@@H](O)CC[C@@]43C)[C@@H]2CC[C@]12O[C@H]1C[C@H](C)CN[C@H]1[C@H]2C`, the Potency was 16.6 µM (active).

For the compound `C[C@@H]1[C@@H](C(=O)C[C@H]2O[C@@H]3O[C@]4(C)CC[C@@H]5[C@H](C)CC[C@@H]([C@H]2C)[C@@]35OO4)O[C@@H]2O[C@]3(C)CC[C@H]4[C@H](C)CC[C@@H]1[C@@]24OO3`, the Potency is 0.0066 µM (active).

Take `O=c1c(O)c(-c2ccc(O)c(O)c2)oc2cc(O)cc(O)c12`: the Potency is 16.6 µM (active).

For `CCCCC/C=C\C/C=C\C/C=C\C/C=C\CCCC(=O)NC1CC1`, the Potency is 16.6 µM (active).

In the case of `CC(O)(CS(=O)(=O)c1ccc(F)cc1)C(=O)Nc1ccc(C#N)c(C(F)(F)F)c1` (stereo not given), the Potency is 14.8 µM (active).

On to `O=C(O)C(=O)c1cn(Cc2ccccc2)c2ccc(-c3ccc(OC(F)(F)F)cc3)cc12`, for which the Potency is 20.9 µM (active).

Turning to `CC(C)n1c(C=C[C@H](O)C[C@H](O)CC(=O)O)c(-c2ccc(F)cc2)c2ccccc21`, the Potency was 0.209 µM (active).

The record behind these values is PubChem BioAssay (NCATS).
